Experimental data taken from ChEMBL document CHEMBL4513146, “CO-ADD screening of Karazin Kharkiv National University (Ukraine) compounds”.
Potency and affinity values are given separately.

What was measured:
Staphylococcus aureus = details: Concentration 32 ug.mL-1;; ASSAY_TEST Inhibition of Bacterial Growth; detection method Absorption (OD600); MEDIA CAMHB; plate type 384well; NBS; CORNING #3640; time 18 hr
Escherichia coli = details: Concentration 32 ug.mL-1;; ASSAY_TEST Inhibition of Bacterial Growth; detection method Absorption (OD600); MEDIA CAMHB; plate type 384well; NBS; CORNING #3640; time 18 hr

How did the Inhibition (Staphylococcus aureus) turn out when CCc1ccc(N(Cc2cccc(F)c2)S(=O)(=O)c2cccn3c(C)nnc23)cc1 was run?
Its Inhibition is 10.02%.

What about the Inhibition (Escherichia coli) of the same compound?
Its Inhibition is -2.48%.

Which Inhibition (Staphylococcus aureus) does the source give for CC(C)CCNC(=O)CSc1nnc2c3cc(-c4ccccc4)nn3ccn12 here?
Its Inhibition is 4.29%.

What about the Inhibition (Escherichia coli) of the same compound?
Its Inhibition is 0.66%.

Which results are given for COc1ccc(-c2cc3c4nn(CC(=O)Nc5cccc(OC)c5)c(=O)n4ccn3n2)cc1?
Inhibition (Staphylococcus aureus): -3.02%; Inhibition (Escherichia coli): -0.95%

With O=C(Cn1nc2nc(Nc3ccc(F)cc3)ccn2c1=O)Nc1cc(F)ccc1F as the compound, how does the Inhibition (Staphylococcus aureus) read?
The Inhibition was 11.9%.

And the Inhibition (Escherichia coli)?
The Inhibition was -2.67%.

For COc1cccc(-n2ccn3c(SCc4cc(C)ccc4C)nnc3c2=O)c1, which Inhibition (Staphylococcus aureus) is on record?
Its Inhibition is 11.56%.

What about the Inhibition (Escherichia coli) of the same compound?
Its Inhibition is -0.49%.

For CC(C)(C)S(=O)(=O)c1ccc2nn(CC(=O)Nc3ccc4c(c3)OCO4)c(=O)n2n1, which Inhibition (Staphylococcus aureus) is on record?
Its Inhibition is 14.6%.

And the Inhibition (Escherichia coli)?
Its Inhibition is 0.97%.

How did the Inhibition (Staphylococcus aureus) turn out when COC(=O)c1sccc1NC(=O)Cn1nc2c(Oc3ccc(C)cc3)nc3ccccc3n2c1=O was run?
The Inhibition was 6.43%.

What about the Inhibition (Escherichia coli) of the same compound?
Its Inhibition is 0.18%.

Which Inhibition (Staphylococcus aureus) does the source give for O=C(CSc1nnc2c(=O)n(-c3ccccc3)ccn12)Nc1ccc(Br)cc1 here?
The Inhibition was 5.51%.

And the Inhibition (Escherichia coli)?
Its Inhibition is -4.01%.

Which Inhibition (Staphylococcus aureus) does the source give for COc1ccccc1NC(=O)CSc1nnc2c(=O)n(-c3ccc(C)c(C)c3)ccn12 here?
The Inhibition was 0.64%.

And the Inhibition (Escherichia coli)?
Its Inhibition is -7.52%.

Which results are given for Cc1ccc(-c2ccc3nn(CC(=O)Nc4ccc(Cl)cc4)c(=O)n3n2)cc1C?
Inhibition (Staphylococcus aureus): 7.83%; Inhibition (Escherichia coli): -3.03%

For CCCCNC(=O)Cn1nc2n(Cc3ccco3)c(=O)c3sccc3n2c1=O, which Inhibition (Staphylococcus aureus) is on record?
The Inhibition was 2.23%.

What about the Inhibition (Escherichia coli) of the same compound?
The Inhibition was -5.07%.

Which Inhibition (Staphylococcus aureus) does the source give for Cc1nnc2ccc(S(=O)(=O)N(Cc3ccccc3)c3ccc(Cl)cc3)cn12 here?
The Inhibition was 1.7%.

And the Inhibition (Escherichia coli)?
Its Inhibition is -13.98%.

How did the Inhibition (Staphylococcus aureus) turn out when CCc1ccc(N(Cc2ccccc2Cl)S(=O)(=O)c2cccn3c(C)nnc23)cc1 was run?
The Inhibition was 18.06%.

And the Inhibition (Escherichia coli)?
The Inhibition was 0.45%.

For Cc1ccc(-n2ccn3c(=O)n(Cc4ccc(Cl)cc4)nc3c2=O)cc1C, which Inhibition (Staphylococcus aureus) is on record?
The Inhibition was 0.27%.

What about the Inhibition (Escherichia coli) of the same compound?
The Inhibition was -1.91%.

With Cc1cc(C)c(NC(=O)Cn2nc3c4c5c(sc4ncn3c2=O)CCCC5)c(C)c1 as the compound, how does the Inhibition (Staphylococcus aureus) read?
Its Inhibition is 8.81%.

And the Inhibition (Escherichia coli)?
The Inhibition was -5.83%.

For Cc1cc(C)c(NC(=O)Cn2nc3c(N4CCCC(C)C4)nccn3c2=O)c(C)c1 (stereo unspecified), which Inhibition (Staphylococcus aureus) is on record?
The Inhibition was -1.28%.

And the Inhibition (Escherichia coli)?
The Inhibition was -2.83%.

O=S(=O)(c1ccc2nncn2c1)N(Cc1cccc(F)c1)c1ccc(F)c(F)c1 was tested. Which Inhibition (Staphylococcus aureus) did it give?
The Inhibition was 3.37%.

And the Inhibition (Escherichia coli)?
Its Inhibition is -6.8%.

Which Inhibition (Staphylococcus aureus) does the source give for Cc1ccc(-n2ccn3c(=O)n(Cc4cccc(F)c4)nc3c2=O)cc1C here?
Its Inhibition is -0.24%.

And the Inhibition (Escherichia coli)?
Its Inhibition is -8.8%.

For Cc1cc(C)cc(Nc2nc(C)cc3nn(CC(=O)NC4CCCC4)c(=O)n23)c1, which Inhibition (Staphylococcus aureus) is on record?
The Inhibition was 11.66%.

And the Inhibition (Escherichia coli)?
Its Inhibition is 0.01%.

How did the Inhibition (Staphylococcus aureus) turn out when O=C(Cn1nc2c3sc(N4CCCC4)nc3ncn2c1=O)Nc1cccc(Br)c1 was run?
The Inhibition was 14.01%.

What about the Inhibition (Escherichia coli) of the same compound?
Its Inhibition is 2.84%.

With COc1ccc(NC(=O)CSc2nnc3c(=O)n(-c4ccccc4OC)ccn23)cc1Cl as the compound, how does the Inhibition (Staphylococcus aureus) read?
The Inhibition was 16.85%.

And the Inhibition (Escherichia coli)?
Its Inhibition is -0.75%.

What does the source list for CC(C)Cn1c(=O)c2ccc(C(=O)NC3CCCC3)cc2n2c(=O)n(CC(=O)NC3CCCCC3)nc12?
Inhibition (Staphylococcus aureus): -0.85%; Inhibition (Escherichia coli): -0.58%

How did the Inhibition (Staphylococcus aureus) turn out when CCOC(=O)c1ccccc1NC(=O)Cn1nc2ccc(Sc3ccc(C)cc3)nn2c1=O was run?
The Inhibition was 14.05%.

And the Inhibition (Escherichia coli)?
The Inhibition was 1.21%.

CCc1nnc2ccc(S(=O)(=O)N(Cc3ccccc3F)c3ccc(OC)cc3)cn12 was tested. Which Inhibition (Staphylococcus aureus) did it give?
Its Inhibition is 11.76%.

And the Inhibition (Escherichia coli)?
The Inhibition was -5.17%.

With CCOC(=O)c1ccc(NC(=O)Cn2nc3c(SC4CCCCC4)nccn3c2=O)cc1 as the compound, how does the Inhibition (Staphylococcus aureus) read?
Its Inhibition is 5.44%.

What about the Inhibition (Escherichia coli) of the same compound?
Its Inhibition is -5.89%.

Which Inhibition (Staphylococcus aureus) does the source give for Cc1ccc(NC(=O)Cn2nc3c(Oc4ccccc4)nccn3c2=O)c(Cl)c1 here?
Its Inhibition is 0.38%.

What about the Inhibition (Escherichia coli) of the same compound?
The Inhibition was -2.7%.

O=C(CSc1nnc2c(=O)n(-c3ccc(Br)cc3)ccn12)Nc1cccc(Cl)c1 was tested. Which Inhibition (Staphylococcus aureus) did it give?
The Inhibition was 2.58%.

What about the Inhibition (Escherichia coli) of the same compound?
Its Inhibition is -6.43%.

Cc1ccc(-c2cc3c4nn(CC(=O)Nc5cc(Cl)ccc5C)c(=O)n4ccn3n2)cc1C was tested. Which Inhibition (Staphylococcus aureus) did it give?
The Inhibition was 2.42%.

What about the Inhibition (Escherichia coli) of the same compound?
The Inhibition was -7.74%.

For Cc1ccc(-c2ccc3nn(CC(=O)Nc4ccc(C(C)C)cc4)c(=O)n3n2)cc1C, which Inhibition (Staphylococcus aureus) is on record?
The Inhibition was -10.47%.

What about the Inhibition (Escherichia coli) of the same compound?
The Inhibition was -13.87%.

Which results are given for COc1cc(NC(=O)Cn2nc3c(Sc4cccc(F)c4)nccn3c2=O)cc(OC)c1?
Inhibition (Staphylococcus aureus): 9.3%; Inhibition (Escherichia coli): -0.8%

How did the Inhibition (Staphylococcus aureus) turn out when O=c1c2nn(Cc3c(F)cccc3Cl)c(=O)n2ccn1-c1ccccc1 was run?
Its Inhibition is -4.83%.

What about the Inhibition (Escherichia coli) of the same compound?
Its Inhibition is 2.37%.

With COc1ccc(NC(=O)Cn2c(=O)c3nnc(C(C)C)n3c3ccccc32)cc1 as the compound, how does the Inhibition (Staphylococcus aureus) read?
Its Inhibition is 4.5%.

What about the Inhibition (Escherichia coli) of the same compound?
The Inhibition was -6.7%.

Which Inhibition (Staphylococcus aureus) does the source give for COc1ccc(NC(=O)Cn2nc3c(N4CCOCC4)nccn3c2=O)cc1Cl here?
The Inhibition was 10.11%.

And the Inhibition (Escherichia coli)?
The Inhibition was -1.05%.
